Source: PubChem BioAssay (National Center for Advancing Translational Sciences (NCATS))
TDP1 cell CPT – DT40-hTDP1 cell growth loss with CPT | chicken DT40 Tdp1-/-;hTDP1 cells + 20 nM CPT, ATP luminescence, 48 h | Potency, µM (series often up to 46.2 µM), for the others: at the top dose activity change, negative = growth inhibition, most hits filed as inhibitors | 420,000 compounds, 12% hits | AID 686979; note: potency is the fitted concentration of half-maximal effect; nearly all actives have a fitted effect of over 55% in size
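Chicken DT40 Tdp1-/- cells stably complemented with human TDP1 were seeded at 400 cells/well in medium containing 20 nM camptothecin, exposed to pin-transferred compounds, and grown at 37 °C for at least 48 hr. Viability was read as ATP luminescence.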
HT1080-NT tox – kills 2HG-producing HT-1080-NT fibrosarcoma cells | HT-1080-NT fibrosarcoma viability, CellTiter-Glo ATP luminescence, 48 h | Potency, µM (titrated, usually from 46.1 µM), inactives show at the top dose activity, negative = less viability, actives largely listed as cytotoxic | 360,000 compounds, 1.6% hits;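 note: NT is the 2HG producing partner of a matched IDH1 knockdown line; potency is the fitted concentration of half-maximal effect; 0% = DMSO-treated cells and -100% = media-only wells without cells; nearly all actives have a fitted effect of over 55% in size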
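Compounds were tested in concentration-response format on HT-1080-NT cells for 48 hours at 37 degrees C. Cell viability came from CellTiter-Glo luminescence; curves were classified by r2, response magnitude and activity.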
HT1080 IDH1KD tx – HT-1080 IDH1 knockdown cell toxicity (counter line). Potency, µM (doses to about 46.1 µM), inactives show at the highest dose activity, negative = toxicity, usual class: cytotoxic. 360,000 compounds, 2% hits. AID 686971. HT-1080 IDH1 knockdown viability, ATP luminescence, 48 h;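 note: potency is the fitted concentration of half-maximal effect; 0% = DMSO wells and -100% = cell-free medium wells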
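IDH1KD HT-1080 cells, 750/well, RPMI + 5% FBS; compound pinned after 2 h settling; 48 h, 37 °C; CellTiter-Glo luminescence; % activity normalised to DMSO and no-cell wells; curves fitted, classed by r2 and efficacy.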
TDP1 cell noCPT – qHTS for Inhibitors of human tyrosyl-DNA phosphodiesterase 1 (TDP1): qHTS in cells in absence of CPT; DT40 Tdp1-/- hTDP1 cells, no CPT, ATP luminescence, 48 h; Potency, µM (doses to about 46.2 µM), without a hit: top-dose activity change, negative = growth inhibition, hits mostly inhibitors; 420,000 compounds, 15% hits; note: potency is the fitted concentration of half-maximal effect; nearly all actives have a fitted effect of over 55% in size
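Seeded 400 DT40-hTDP1 cells/well (vehicle DMSO, no 20 nM CPT); pinned compounds; ≥48 hr at 37 °C; CellTiter-Glo luminescence as viability measure.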
IL-1B inflam inh – inflammasome signaling inhibition, IL-1 beta readout | THP-1 LPS/ATP IL-1B secretion, AlphaLISA, 16 h; stronger effect = lower value | activity change, % at 57.5 µM | 360,000 compounds, 4.7% hits; in the data active = activity change below about -50%; inconclusive = mostly about -30% to -49%
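THP-1 cells pretreated 1 hr with compounds (up to 57.5 uM final), then stimulated with LPS (250 ng/mL final) plus ATP (1.25 mM final); secreted IL-1B measured by AlphaLISA after 16 hr, decreased signal indicating inhibition.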
* marks the source's active call; other numbers are inactive results; ? = inconclusive; · = not tested or not shown; [ ] = another dose, or the depositor's remark. Sampled rows, rich in hits. Any-hit rate of the full collection: about 19%. Unless noted, calls come from the whole dose curve; as a rule, active = well fitted curve in the direction sought with a large enough effect; inconclusive = small, poorly fitted or top-dose-only effect, or another doubt; inactive = no such curve, though single readings can be large; an effect the other way counts as inactive or inconclusive. Unless noted, % is set by controls: 0 for no effect and ±100 for the full control effect.

SMILES | TDP1 cell CPT | HT1080-NT tox | HT1080 IDH1KD tx | TDP1 cell noCPT | IL-1B inflam inh
CC(O)/C=C/c1ccc2ccccc2n1 (stereo unspecified) | 13µM* | ? | 11µM* | ? | -96*
Cc1ccc(S(=O)(=O)N2CCOCC2)cc1NC(=O)COC(=O)CCc1c[nH]c2ccccc12 | ? | 0% | -2% | ? | -3
O=C1c2[nH]nc(-c3ccccc3O)c2C(c2cccc(O)c2)N1Cc1ccco1 (stereo unspecified) | ? | -13% | ? | ? | -22
COc1cc(OC)cc(C(=O)Nc2ccc(N3CCN(C(=O)c4cccs4)CC3)cc2)c1 | 5.8µM* | ? | -20% | 5.2µM* | -9
CC(C)OC(=O)CSc1nnc2c3ccccc3n(C)c2n1 | -15% | 21% | 19% | 7% | 0
Cc1ccccc1NC(=O)CSc1nc(-c2ccccc2)cn1-c1ccccc1F | ? | · | · | 23µM* | ·
Cc1cccc(C)c1-n1nnnc1C(c1ccnc2ccccc12)N1CCN(c2ccccc2F)CC1 (stereo unspecified) | ? | 19% | 13% | ? | 23
COc1ccccc1/C=C/C(=O)OCC(=O)Nc1c(C)nn(-c2ccccc2)c1C | ? | -2% | 0% | ? | 11
CCN(C(=O)CSc1ccc(S(=O)(=O)N2CCOCC2)cn1)c1ccccc1 | ? | 4% | -13% | 16µM* | -21
C=CCN(c1ccccc1OC)S(=O)(=O)c1ccc(Cl)c(C(=O)NCc2ccco2)c1 | 18µM* | -2% | -1% | 13µM* | 26
COc1cc(/C=N/NC(=O)c2ccccc2O)ccc1OCC(=O)Nc1ccccc1 | ? | -25% | ? | ? | 14
CCN1CCN(c2ncnc3scc(-c4ccc(OC)cc4)c23)CC1 | -28% | -1% | -18% | -18% | -28
Cc1ccn2c(Nc3ccccc3C)c(-c3ccccn3)nc2c1 | 16µM* | 15µM* | 9.2µM* | 2.9µM* | 0
Nc1nc(Cl)nc2c1ncn2[C@H]1C[C@H](O)[C@@H](CO)O1 | 0.18µM* | ? | ? | 0.21µM* | 56
CC(=O)c1ccc(NC(=S)NCc2ccc(Cl)cc2Cl)cc1 | ? | 0% | 0% | 23µM* | -16
CCOc1ccc(OCC)c(S(=O)(=O)NCCOC23CC4CC(CC(C4)C2)C3)c1 | ? | -3% | -29% | 13µM* | -2
COc1ccc(/C(N)=N/OC(=O)N2CCOCC2)cc1 | ? | -8% | -5% | 21µM* | 0
C#CCOCCOCCOCCNc1nc(N2CCN(C(=O)Cn3cc(CC(C)O)nn3)CC2)nc(N2CCN(C(=O)[C@H](CCCCN)n3cc(CCC(=O)O)nn3)CC2)n1 (stereo partly specified) | 3% | 1% | 9% | 3% | 29
COc1ccc(NC(=O)c2cc(C3CCCCN3S(=O)(=O)Cc3ccccc3)on2)cn1 (stereo unspecified) | -27% | 6% | -5% | ? | -5
Cc1ccccc1C(=O)Nc1ccc(N2CCCC2)cc1 | ? | -3% | 1% | -1% | -55*
CCOC(=O)/C=C/C(=O)Nc1ccc(S(=O)(=O)N2CCCCCC2)cc1 | ? | -25% | ? | ? | -88*
COCc1c(C(=O)NCC2CCCN(C)C2)cnn1-c1ncc2c(n1)-c1ccccc1CCC2 (stereo unspecified) | 11%[9.04 µM] | · | · | -9% | ·
CCOC(=O)[C@]12CCCC=C1N(Cc1ccc(Cl)cc1Cl)C(=O)[C@H](CC(=O)N1CCCC1)C2 | ? | 1% | -8% | ? | 0
O=C(Cc1ccc(NC(=O)N2CCCCc3ccccc32)cc1)Nc1ccccc1Br | ? | · | · | 21µM* | ·
CCC(=O)N(CCN1CCOCC1)Cc1cc2cc3c(cc2nc1Cl)OCO3 | -10% | -1% | -10% | 29% | -2
OC[C@@H]1CN(Cc2ccncc2)C[C@H](n2cnc3c(NC4CCCC4)ncnc32)O1 | -20% | 6% | 24% | -3% | 12
O=S(=O)(c1ccc(Cl)cc1)N1CCN(c2nc(Nc3cc(Cl)ccc3O)nc3ccccc23)CC1 | ? | 11%[32.3 µM] | 19%[32.3 µM] | ? | ·
COc1ccc(C2/C=C\CN(C(=O)C3CC3)CC(=O)N2Cc2ccc(F)cc2)cc1 (stereo unspecified) | -3% | 3% | 2% | -19% | 13
CCCCNc1c(-c2ccc(OC)c(SC(C)CC)c2)nc2cnccn12 (stereo unspecified) | ? | -8% | 0% | 26µM* | -67*
Cc1cccc(OCC(=O)Nc2ccc(-c3nc4cc(C)ccc4o3)c(O)c2)c1 | 15µM* | · | · | ? | ·
